Screening results deposited in PubChem by National Center for Advancing Translational Sciences (NCATS).
MmCpn inh: blocks the Methanococcus maripaludis chaperonin Mm-Cpn. Potency, µM (doses to about 76.9 µM), usual class: inhibitors. purified Mm-Cpn ATPase, ADP Transcreener TR-FRET. AID 504842. 0.031% of 330,000 active; further: nearly all actives have a fitted effect of over 80% in size
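Inhibition of chaperonin ATP hydrolysis is measured as reduced ADP production, detected by competitive TR-FRET in which signal falls with ADP. Final enzyme 25 nM and ATP 10 uM, reacted 30 min at 37°C.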
CCT modulator: cytosolic chaperonin activity modulation | activity change, % (no concentration beside the values), hits read low | AID 651819 | purified chaperonin ATPase assay, HTRF ADP detection, 30 min | 0.3% of 360,000 active; in the data active means activity change below about -30%
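Enzyme 40 or 20 nM (batch-dependent) in Tris pH 7.4/KCl/MgCl2/DTT; cpd 76 uM single point; ATP 10 uM; 30 min 37 °C; Transcreener ADP HTRF detection, 30 min RT; ratio 665/615.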
gsp antagonist: gsp mutant antagonism; AID 624288; 0.4% of 340,000 active; gsp-mutant cells, cAMP HTRF, 30 min; Potency, µM (series often up to 76.9 µM), hits mostly inhibitors; calls by dose curve; cell line not stated here;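 further: intracellular cAMP measured with PDE inhibitor Ro 20-1724 present during compound exposure; nearly all actives have a fitted effect of over 65% in size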
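G418-selected cells were plated in DMEM/10% FBS for 16-24 h at 37C, then treated with compounds plus the PDE inhibitor […] (300 uM solution added) for 30 min at 37C. Intracellular cAMP was measured by HTRF after 30 min lysis at room temperature.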
RXFP1 ag: RXFP1 (human) receptor agonism. HEK293T-RXFP1 cAMP TR-FRET, 30 min; response scale: percent of porcine relaxin response, buffer zero. Potency, µM (titrated, usually from 57.5 µM), hits mostly activators. 0.3% of 370,000 active. AID 2676; further: nearly all actives have a fitted effect of over 60% in size
Target sequence (Q9HBX9 whole entry, looked up): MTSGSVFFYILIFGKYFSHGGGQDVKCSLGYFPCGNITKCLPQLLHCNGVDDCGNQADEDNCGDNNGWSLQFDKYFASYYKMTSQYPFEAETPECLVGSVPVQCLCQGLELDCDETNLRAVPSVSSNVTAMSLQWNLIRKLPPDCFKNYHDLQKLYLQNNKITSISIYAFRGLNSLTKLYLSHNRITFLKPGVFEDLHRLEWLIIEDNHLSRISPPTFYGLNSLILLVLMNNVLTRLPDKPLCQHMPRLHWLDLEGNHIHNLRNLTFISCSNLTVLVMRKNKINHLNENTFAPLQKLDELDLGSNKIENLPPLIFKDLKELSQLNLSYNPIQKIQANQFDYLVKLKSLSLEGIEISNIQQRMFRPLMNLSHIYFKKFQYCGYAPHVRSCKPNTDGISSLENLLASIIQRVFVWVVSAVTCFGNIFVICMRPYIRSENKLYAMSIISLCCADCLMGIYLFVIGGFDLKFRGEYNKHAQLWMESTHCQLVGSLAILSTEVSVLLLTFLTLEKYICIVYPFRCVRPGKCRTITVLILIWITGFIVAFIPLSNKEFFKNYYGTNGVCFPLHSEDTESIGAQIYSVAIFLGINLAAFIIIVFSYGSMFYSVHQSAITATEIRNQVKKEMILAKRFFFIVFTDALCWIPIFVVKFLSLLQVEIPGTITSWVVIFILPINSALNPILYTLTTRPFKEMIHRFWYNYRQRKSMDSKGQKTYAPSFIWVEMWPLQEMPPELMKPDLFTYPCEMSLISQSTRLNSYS
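Agonist response is measured as cAMP accumulation in an RXFP1-transfected HEK293T line under PDE4 inhibition. Values are scaled between buffer-only and 29 nM porcine relaxin, and EC50s come from standard Hill equation fits.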
RXFP1 antagonist: antagonists of human relaxin receptor RXFP1 | HEK293-RXFP1, relaxin-stimulated cAMP HTRF, 30 min; stronger effect = lower value | activity change, negative = inhibition, % at 57.5 µM | Q9HBX9 | 0.59% of 350,000 active;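 active means activity change of -60% or lower, but not beyond a set lower limit; inconclusive means change between -60% and -40%, or beyond the set limit; inactive means change above -40%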
gsp ag: gsp mutant agonism. gsp mutant cells, cAMP HTRF, 30 min. Potency, µM (doses to about 76.9 µM), usual class: activators. 0.13% of 340,000 active; active means well fitted activation curve with a large enough effect; inconclusive means small, poorly fitted or top-dose-only effect, or another doubt; inactive means no such curve, though single readings can be large or run the other way; cell line not stated here;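 further: phosphodiesterase inhibitor Ro 20-1724 added with compounds to block cAMP breakdown; nearly all actives have a fitted effect of over 60% in size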
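Cells in DMEM/10% FBS with G418 were pretreated with compounds in DMSO plus […] (300 uM stock) for 30 min at 37C. cAMP was measured by HTRF (cAMP-d2 plus anti-cAMP antibody-K) after 30 min at room temperature.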
Large screens that a line does not name were inactive; ! = repeats disagree. Shown are actives, neighbours in structure and some others; about 1.2% of the full set was active somewhere. Unless noted, the call rests on the fitted dose curve; in most records, active means well fitted curve in the direction sought with a large enough effect; inconclusive means small, poorly fitted or top-dose-only effect, or another doubt; inactive means no such curve, though single readings can be large; an effect the other way counts as inactive or inconclusive.

CN1CCC23c4c5ccc(O)c4O[C@@H]2[C@H](O)C=CC3C1C5 (some centres undefined)	CCT modulator -45 (no result: RXFP1 ag, RXFP1 antagonist, gsp ag)
O=C1C=CC(=O)C2C1C1(Cl)C(Cl)=C(Cl)C2(Cl)C1(Cl)Cl (centres undefined)	RXFP1 antagonist -95 (no result: MmCpn inh, RXFP1 ag)
COc1ccccc1C(=O)Nc1ccc2nc(SCC(=O)N3CCCc4ccccc43)sc2c1	RXFP1 ag inconclusive (no result: MmCpn inh, CCT modulator, gsp antagonist, gsp ag)
CCN(CC)C(=O)c1ccc(NC(=O)Cn2nc(-c3ccc(C)cc3)c3ccccc3c2=O)cc1	none (no result: MmCpn inh, CCT modulator, gsp antagonist, gsp ag)
O=C1NC(=O)N(c2ccccc2)C(=O)/C1=C/c1ccc(Sc2ccccc2)o1	RXFP1 antagonist -109, gsp ag inconclusive
CCCCCCC(Cl)(Cn1ccnc1)c1ccccc1 (centres undefined)	CCT modulator -35 (no result: MmCpn inh, RXFP1 ag)
CCOC(=O)c1c(NC(=O)c2c(N)n(CCCOC)c3nc4ccccc4nc23)sc2c1CCCC2	none
C=CCC1=C(C)C(OC(=O)C2C(C=C(C)C)C2(C)C)CC1=O (centres undefined)	RXFP1 antagonist -70 (no result: MmCpn inh, CCT modulator, gsp antagonist, RXFP1 ag, gsp ag)
CCC(C)C(C)(COC(N)=O)COC(N)=O (centres undefined)	none (no result: MmCpn inh, CCT modulator, gsp antagonist, RXFP1 ag, gsp ag)
OC(COCc1ccc(Cl)cc1)CN1CC=C(c2ccccc2)CC1 (centres undefined)	RXFP1 antagonist -61!
S=C1CN=C(c2ccccc2)c2cc(Cl)ccc2N1	RXFP1 antagonist -111
Cc1ccc2c(c1)C1CN(C)CCC1N2 (centres undefined)	none (no result: MmCpn inh, CCT modulator, gsp antagonist, RXFP1 ag, gsp ag)
CCOC(=O)c1c(NC(NC(=O)CF)C(Cl)(Cl)Cl)sc2c1CCCC2 (centres undefined)	RXFP1 antagonist -61
CN1C(=O)/C(=C/c2cccn2-c2ccc3ccccc3c2)C(=O)NC1=S	RXFP1 antagonist -97
CCN1/C(=C\C=C\C2=[N+](CC)c3ccccc3C2(C)C)C(C)(C)c2ccccc21	RXFP1 antagonist -73
COc1cc(C=C2C(=O)NC(=O)NC2=O)ccc1OCc1ccc([N+](=O)[O-])cc1	none
COc1ccc(-n2c(/C=C/c3ccc4c(c3)OCO4)nc3ccccc3c2=O)cc1	CCT modulator -40
O=C1NC(=O)N(c2cccc(Cl)c2)C(=O)/C1=C\c1ccc(Sc2nc3ccccc3[nH]2)o1	none
CC[n+]1c(/C=C/C=C/c2ccc(N(C)C)cc2)sc2ccccc21	MmCpn inh inconclusive, gsp antagonist inconclusive, RXFP1 antagonist inconclusive
CN1C(=O)C(=Cc2ccccc2OCCOc2ccc([N+](=O)[O-])cc2)C(=O)N(C)C1=O	none
Cc1ccccc1CN1C(=O)C(C)N=C(c2ccccc2)c2ccccc21 (centres undefined)	RXFP1 antagonist -70 (no result: MmCpn inh, CCT modulator, gsp antagonist, gsp ag)
Oc1cc(Cl)ccc1Oc1ccc(Cl)cc1Cl	RXFP1 antagonist -77! (no result: MmCpn inh, RXFP1 ag, gsp ag)
COc1cc(/C=C(/C)[N+](=O)[O-])ccc1OCc1ccccc1Cl	CCT modulator -31, RXFP1 antagonist inconclusive
COC1=CC(=O)OC(CCc2ccc3c(c2)OCO3)C1 (centres undefined)	CCT modulator -32 (no result: MmCpn inh, RXFP1 ag, RXFP1 antagonist, gsp ag)
Cc1cc(C)cc(N2C(=O)NC(=O)/C(=C\c3cccn3-c3ccccc3)C2=O)c1	none
CCOC(C(=O)OCCN(C)C)(c1ccccc1)c1ccccc1	none (no result: MmCpn inh, CCT modulator, gsp antagonist, RXFP1 ag, gsp ag)
COc1ccc(C2=NCC(=S)Nc3ccc(Cl)cc32)cc1OC	none (no result: MmCpn inh, RXFP1 ag)
COc1cc(CC(C)N)c(OC)cc1C (centres undefined)	none (no result: MmCpn inh, CCT modulator, gsp antagonist, RXFP1 ag, gsp ag)
C[n+]1c(-c2ccccc2)sc2ccccc21	none
CCOC(=O)CC1c2ccccc2-n2nncc2CN1CC1CCCCC1 (centres undefined)	none (no result: MmCpn inh, gsp antagonist, RXFP1 ag)
CN1C(=O)C(=Cc2ccc(N3CCCCCC3)cc2)C(=O)N(C)C1=O	gsp antagonist 35µM
Cc1cccc(-n2c(/C=C/c3ccccn3)nc3ccccc3c2=O)c1	CCT modulator -38
CC1(C)CC/C(=C\c2ccc(Cl)cc2)C1(O)Cn1cncn1 (centres undefined)	none (no result: MmCpn inh, CCT modulator, gsp antagonist, RXFP1 ag, gsp ag)
CN(C)c1ccc(/C=C/C=C/c2sc3ccccc3[n+]2C)cc1	MmCpn inh inconclusive, gsp antagonist 28µM, RXFP1 antagonist inconclusive
